# Results published in ChEMBL document CHEMBL3988442, “University of Dundee, Small-Polar-MMV Screening Library” (2021).
# Out of some 48,000 compounds screened, about 13,000 (27%) showed an effect of 50% or more. Some of the results follow.
# Test system: Wolbachia pipientis
# Test: Anti-Wolbachia Cell-Based Screen
# Assay type: functional
# Parameters: scale not given: in the data most compounds retested in dose-response had high values
# Details: 5 µM
row,Structure (SMILES),Percent Effect [%]
1,Cc1cccnc1NCCNC(=O)C1CCN(Cc2ccco2)CC1,-35.11
2,COCCO[C@H]1CCN(c2ccc(C)nn2)[C@H]1Cc1cnn(C)c1,102.2
3,OCC1CCCCN1CCCNCc1cc(O)c2cc(F)ccc2n1 (configuration not stated),13.42
4,COc1ccc(C2CC(=O)Oc3cc(C)[nH]c(=O)c32)cc1 (configuration not stated),5.191
5,CC(C)CN1CCC(C(=O)Nc2cc(C(F)(F)F)c[nH]c2=O)CC1,-2.2
6,CS(=O)(=O)NCC(=O)N[C@H]1CN(c2cnccn2)C[C@@H]1C1CC1,0.2443
7,Cc1nc(C)n(CC2CCCN(Cc3cccnc3)C2)n1 (configuration not stated),89.08
8,c1ccc(-n2nnnc2CN2CCCC(Cn3cncn3)C2)cc1 (configuration not stated),0.4093
9,COc1ccc(S(=O)(=O)C(F)(F)F)cc1NC(=O)CSCC#N,5.684
10,CS(=O)(=O)N1C[C@H]2N(c3ncccn3)CCC[C@@]2(C(=O)NCC2CC2)C1,106.2
11,CCC(C)N(Cc1cccnc1)Cc1cc2c(cc1OC)OCO2 (configuration not stated),6.738
12,Cc1nc(CN2CCC(CNC(=O)C3(C)CCCC3)CC2)oc1C,-9.195
13,CN(C)CCNC(=O)c1nc2c(o1)CN(c1ncccn1)C2,-6.07
14,Cc1cccc(CNC[C@H]2Cn3cc(-c4ccccc4)nc3CO2)n1,-23.05
15,CCC(C)(C)NC(=O)c1ncn2c1CN(C)S(=O)(=O)c1ccccc1-2.O=C(O)C(F)(F)F,117.1
16,CCOc1ccccc1CSc1nnc(CC2CCS(=O)(=O)C2)n1C (configuration not stated),3.399
17,CC(=O)NCc1ccc(C(=O)N2CCCC2c2c(C)nn(C)c2C)o1 (configuration not stated),97.07
18,Cc1c(CN2CCCC2(C)C(=O)N2CCOCC2)cnn1C (configuration not stated),169.3
19,CC(C)(NCc1cccc(C#N)c1)c1ccc2c(c1)OCO2,0.8425
20,CC(C)c1nc(NC(=O)CCCn2cccc2)n(C)n1,-8.102
21,O=C(Cc1cccnc1)N1CCC2(CCN(C3CCOC3)CC2)C1 (configuration not stated),6.84
22,COCC(C)N(Cc1ccccc1OC)C(=O)c1cc(C)[nH]c(=O)c1 (configuration not stated),-10.95

row,Structure (SMILES),Percent Effect [%]
1,Cc1nc(C2CCCN2Cc2cc(Cl)c3c(c2)OCCCO3)no1 (configuration not stated),-4.62
2,CCC1=N[C@@]2(CC[C@@H]3CN(Cc4ccccc4C)C[C@@H]32)C(=O)N1.O=C(O)C(F)(F)F,-9.167
3,O=C(NCC(O)c1cccs1)c1sccc1OC(F)F (configuration not stated),2.411
4,Cc1cc(C)n(C2CCCN(C(=O)c3cn4cccnc4n3)C2)n1 (configuration not stated),140.9
5,CC1CCCN1C1CCN(C(=O)c2cccc(-c3ccoc3)c2)CC1 (configuration not stated),2.618
6,Cc1cccc(CN2CCc3ncnc(C4CC4)c3CC2)n1.O=C(O)C(F)(F)F,113.1
7,Cc1ccc(N(C)[C@@H]2CC[C@@H]3CN(C(=O)C4CCOCC4)C[C@@H]32)nn1,186.8
8,N#Cc1ccc(C2CC(=O)Nc3c2cnn3C2CCCC2)cc1 (configuration not stated),11.66
9,CCCc1nc(C)c(C(=O)NC2CCN(c3ncccn3)CC2)s1,-4.746
10,CCc1c(C)nn2c(O)cc(C3CCN(C(=O)C4CC4)C3)nc12 (configuration not stated),96.58
11,COc1ccc(Oc2cc(CN)ccn2)cc1,98.96
12,CC(Nc1ccn(CCS(C)(=O)=O)n1)c1ccc(C#N)cc1 (configuration not stated),-8.389
13,Cc1nc(CN2C(=O)CC[C@@H]3[C@H]2CCN3C2CCOC2)cs1.O=C(O)C(F)(F)F (some centres not stated),91.6
14,Cn1ccc(CS(=O)(=O)Cc2cccc(F)c2)cc1=O,13.57
15,COc1ccc(C(C(=O)O)N(C)CCN2CCOCC2)c(C)c1 (configuration not stated),5.185
16,CC(C)N(C)Cc1nnc2n1CCCN(c1cnccn1)C2,115.4
17,O=C1CC2(CCN(C(=O)c3ccccn3)CC2)Oc2c(Br)cc(Br)cc21,106.1
18,Cc1ccc(CN(C)CC(=O)NC2(C)CCS(=O)(=O)C2)cc1 (configuration not stated),2.715
19,c1csc(-c2noc(COCC3CCCO3)n2)c1 (configuration not stated),0.9659
20,Cc1ccnc(OC[C@@]23CCO[C@@H]2CCN(S(C)(=O)=O)C3)n1,3.207
21,Cc1noc(C(C)C)c1C(=O)NCC1CCN(c2ccccc2)C1 (configuration not stated),-7.701
22,Cc1cc(N(C)Cc2ncc[nH]2)nc(-c2ccccc2)n1,4.008

row,Structure (SMILES),Percent Effect [%]
1,CCn1nnc2c1C(COCCN(C)C)CN(S(C)(=O)=O)C2.O=C(O)C(F)(F)F (configuration not stated),-1.029
2,CN1CCCC(c2cccc(CCC(=O)NCc3ccccn3)n2)C1 (configuration not stated),93.1
3,CC(NC(=O)CCc1nc(-c2nnc[nH]2)no1)c1ccc(F)cc1F (configuration not stated),1.12
4,COC(C)(C)c1noc(C2(C#N)CCCCC2)n1,-1.328
5,CC(C)Oc1cccc(C(O)CNC(=O)Nc2cccs2)c1 (configuration not stated),-15.38
6,CN(C)CC1(O)CCN(C(=O)c2cnc(CN3CCCC3)s2)C1 (configuration not stated),-12.27
7,COc1ccc(CNC(=O)NCc2ccc(C(N)=O)cc2)cn1,4.713
8,Cc1nn(C)cc1S(=O)(=O)N[C@@H]1CC[C@@H](n2ccnc2C)[C@@H]1O,99.22
9,CCCOC1CCCN(C(=O)c2ccnc(N3CCN(C)CC3)c2)C1 (configuration not stated),-2.412
10,Cc1noc(CN2CCN(Cc3cccs3)CC2)n1,0.5359
11,COCCN1C=NC2(CCC(C(=O)Nc3ccc(C)cc3)CC2)C1=O (configuration not stated),-4.018
12,O=C(NCC1CC1)C1CN(Cc2ccncc2)Cc2ccnn2C1.O=C(O)C(F)(F)F.O=C(O)C(F)(F)F.O=C(O)C(F)(F)F (configuration not stated),99.23
13,CNc1cc(C)nc(C2CCN(CCO)CC2)n1,109.8
14,Cc1n[nH]c(C)c1S(=O)(=O)N1CCC(Oc2ccccc2F)CC1,121.8
15,CC(C)(C)c1nccc(N2CCN(C3CCS(=O)(=O)C3)CC2)n1 (configuration not stated),-14.65
16,CS(=O)(=O)c1ccc(NC(=O)N2CCc3sccc3C2)cn1,17.51
17,CCN(C(=O)CN1CCCC1c1cccs1)c1ccccc1C (configuration not stated),5.729
18,Cc1cccc(-c2nc(C)nn2CC(=O)NC2CCCC2)c1,6.583
19,CCc1c(C)nn(CCNC(=O)c2cc(C3CC3)n[nH]2)c1C,1.187
20,COc1ccc(CN(C)[C@@H]2CN(C(=O)c3ccnn3C)C[C@H]2O)cc1,97.48
21,CCn1ccnc1C1CCN(Cc2cccc(Cl)c2)CC1,9.663
22,Cc1ccc(C(=O)N2CCSCC2)cc1NC(=O)NCC1CCC1,-32.66

row,Structure (SMILES),Percent Effect [%]
1,Cc1nccn1CCCC(=O)N1CCN(c2cccnc2)CC1,-0.7063
2,CCCN(C(=O)c1cnns1)C1CCCN(Cc2ccccc2)C1 (configuration not stated),20.84
3,CN1CCC2(CCN(c3ncc(F)cn3)CC2)C1=O.O=C(O)C(F)(F)F,5.555
4,O=C(CCC(=O)c1ccccc1)NC1(C(=O)NCC2CC2)CCCC1,-11.29
5,Cc1nn(C)c2nc(N3CCC(C(O)c4ccccn4)CC3)sc12 (configuration not stated),-0.6588
6,COCc1ncc(CN(Cc2ccncc2)Cc2ccc(C)s2)cn1,12.8
7,CC(C)Cc1nc(CS(C)(=O)=O)n(-c2ccccn2)n1,-36.43
8,Cc1ccc(-c2ccnc(N3CCC4(CC3)CNC(=O)C4)n2)c(C)n1,-12.24
9,O=C(Nc1ccccc1)NC1CCN(C2CCOC2)CC1 (configuration not stated),-12.98
10,CN(C)c1cc(C(=O)N2CCN(c3cnccn3)CC2)ccn1,-5.802
11,Cc1cccc(CN2CCS(=O)(=O)[C@@H]3CCN(C(=O)C4CC4)CC[C@@H]32)n1.O=C(O)C(F)(F)F,4.108
12,Cc1noc(-c2ccc(N3CCC[C@H]3CO)nc2)n1,4.962
13,O=C(O)C(F)(F)F.O=C(c1ccncc1)N1CCc2ncnc(C3CC3)c2CC1,-7.83
14,Cn1ccnc1CN1CCc2ncnc(N3CCCC(C#N)C3)c2CC1 (configuration not stated),91.92
15,O=C(c1ccnnc1)N1CCc2onc(CN3CCCC3)c2C1,-11.85
16,Cc1ccc(CN(C)C(=O)C(C)n2cncn2)o1 (configuration not stated),-9.156
17,COCCOc1ccnc(-c2noc([C@@H]3CCCN3C3CCC3)n2)c1,-11.59
18,CC(C)CNC(=O)[C@H]1CCS(=O)(=O)[C@@H]2CN(c3ncccn3)C[C@H]12,91.22
19,CCOc1ccccc1-c1noc(CN2CCCC(O)C2)n1 (configuration not stated),-2.765
20,CCc1nnc(C2Cc3ccccc3CN2Cc2nc(C)no2)o1 (configuration not stated),88.09
21,COc1ncccc1NC(=O)c1cccc(C)n1,-5.429
22,C[C@@H]1CN(c2cc(N3CCC(O)CC3)ncn2)C[C@@]1(O)C1CCC1,2.327

row,Structure (SMILES),Percent Effect [%]
1,Cc1cnc(N2CCC3(CC2)CC3CNC(=O)C2CCC2)nc1.O=C(O)C(F)(F)F (configuration not stated),-2.894
2,Cc1ccccc1CSc1nc(N)cc(N2CCCC(O)C2)n1 (configuration not stated),-23.5
3,COCc1nc(C(=O)NS(=O)(=O)c2ccc(C)cc2C)cs1,-13.89
4,CN1CCOC(CNC(=O)CCCOCCc2ccccc2)C1 (configuration not stated),-8.698
5,Cn1cc(C(=O)N2CCOc3cc(F)ccc32)ccc1=O,-3.875
6,CC(O)CN1CCC(CNCc2cccc(Br)c2)CC1 (configuration not stated),7.461
7,Cn1ccnc1CN1CCN(CC(O)c2ccco2)CC1 (configuration not stated),3.847
8,COc1ccc(C)cc1CNCc1ccc(-n2nc(C)cc2C)nc1,-14.66
9,CCN(C(=O)c1nc2c(s1)CCCN2c1ccc(C)nn1)C(C)C,87.32
10,CN(CC(=O)Nc1cccc(F)c1)Cc1nc(N)nc(N(C)C)n1,5.267
11,c1nc(N2CCCCC2Cn2cncn2)c2ccsc2n1 (configuration not stated),0.5498
12,COCCN1CCC1c1cc(N)nc(C)n1 (configuration not stated),66.06
13,COCC(=O)N1CCN(c2cc(C)nc(C3CCCN3C(C)=O)c2)CC1 (configuration not stated),105.4
14,NC(=O)CC1CCN(CC(O)c2ccc(Br)cc2)CC1 (configuration not stated),25.42
15,O=C(NC1CCCN(CCc2ccccc2)C1)c1cnccn1 (configuration not stated),115.1
16,CS(=O)(=O)Nc1cccc(CNC(=O)CCC(=O)c2cccs2)c1,1.298
17,Cc1nc(N)cc(C2CCN2CCOc2ccccc2)n1 (configuration not stated),153.2
18,COCCN1CC(C(=O)N(C)Cc2csc(C)n2)CC1=O (configuration not stated),9.291
19,CCN1CCOC(CNc2nccc(C(F)(F)F)n2)C1 (configuration not stated),-2.512
